# According to the supplement of paper PMC8728848:
# Shown is part of a subset that was picked to be rich in the strongest signals.
# B1: StcE (Escherichia coli), O82882.2 (protein)
# chain: ADNNSAIYFNTSQPINDLQGSLAAEVKFAQSQILPAHPKEGDSQPHLTSLRKSLLLVRPVKADDKTPVQVEARDDNNKILGTLTLYPPSSLPDTIYHLDGVPEGGIDFTPHNGTKKIINTVAEVNKLSDASGSSIHSHLTNNALVEIHTANGRWVRDIYLPQGPDLEGKMVRFVSSAGYSSTVFYGDRKVTLSVGNTLLFKYVNGQWFRSGELENNRITYAQHIWSAELPAHWIVPGLNLVIKQGNLSGRLNDIKIGAPGELLLHTIDIGMLTTPRDRFDFAKDKEAHREYFQTIPVSRMIVNNYAPLHLKEVMLPTGELLTDMDPGNGGWHSGTMRQRIGKELVSHGIDNANYGLNSTAGLGENSHPYVVAQLAAHNSRGNYANGIQVHGGSGGGGIVTLDSTLGNEFSHEVGHNYGLGHYVDGFKGSVHRSAENNNSTWGWDGDKKRFIPNFYPSQTNEKSCLNNQCQEPFDGHKFGFDAMAGGSPFSAANRFTMYTPNSSAIIQRFFENKAVFDSRSSTGFSKWNADTQEMEPYEHTIDRAEQITASVNELSESKMAELMAEYAVVKVHMWNGNWTRNIYIPTASADNRGSILTINHEAGYNSYLFINGDEKVVSQGYKKSFVSDGQFWKERDVVDTREARKPEQFGVPVTTLVGYYDPEGTLSSYIYPAMYGAYGFTYSDDSQNLSDNDCQLQVDTKEGQLRFRLANHRANNTVMNKFHINVPTESQPTQATLVCNNKILDTKSLTPAPEGLTYTVNGQALPAKENEGCIVSVNSGKRYCLPVGQRSGYSLPDWIVGQEVYVDSGAKAKVLLSDWDNLSYNRIGEFVGNVNPADMKKVKAWNGQYLDFSKPRSMRVVYK
# Legend:
# Experiment in all cases: glycan array binding signal (z-score within array); higher = stronger binding
# Conditions in all cases: glycan notation: IUPAC condensed, linker removed
# [1] = biological target: Fuc(a1-2)Gal(b1-3)GalNAc(a1-3)[Fuc(a1-2)]Gal(b1-4)Glc
# In short: (§1)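 Glycan array data were curated from 3228 arrays in the Consortium for Functional Glycomics database and kept only where the protein sequence was available. Glycan names were converted to IUPAC-condensed notation, and columns mapping to the same glycan were averaged. The binding signal is a within-array Z-score, averaged across arrays of the same protein sequence at different concentrations or buffers and across linkers. Negative Z-scores can be read as non-binding.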
# [2] = biological target: Fuc(a1-2)Gal(b1-3)GlcNAc(b1-3)Gal(b1-4)Glc
# In short: as §1
# [3] = biological target: Fuc(a1-2)Gal(b1-3)[Fuc(a1-4)]GlcNAc(b1-3)[Fuc(a1-3)[Gal(b1-4)]GlcNAc(b1-6)]Gal(b1-4)Glc
# In short: as §1
# [4] = biological target: Fuc(a1-2)Gal(b1-4)GlcNAc(b1-2)Man
# In short: as §1
# [5] = biological target: Fuc(a1-2)Gal(b1-4)GlcNAc(b1-2)Man(a1-3)[Fuc(a1-2)Gal(b1-4)GlcNAc(b1-2)Man(a1-6)]Man(b1-4)GlcNAc(b1-4)[Fuc(a1-6)]GlcNAc
# In short: as §1
# [6] = biological target: Fuc(a1-2)Gal(b1-4)GlcNAc(b1-3)[Fuc(a1-2)Gal(b1-4)GlcNAc(b1-6)]GalNAc
# In short: as §1
# [7] = biological target: Fuc(a1-2)Gal(b1-4)[Fuc(a1-3)]GlcNAc(b1-3)Gal(b1-4)[Fuc(a1-3)]GlcNAc
# In short: as §1
# [8] = biological target: Fuc(a1-2)Gal6S(b1-3)GlcNAc6S
# In short: as §1
# [9] = biological target: Fuc(a1-2)[GalNAc(a1-3)]Gal(b1-3)GlcNAc(b1-2)Man(a1-3)[Fuc(a1-2)[GalNAc(a1-3)]Gal(b1-3)GlcNAc(b1-2)Man(a1-6)]Man(b1-4)GlcNAc(b1-4)[Fuc(a1-6)]GlcNAc
# In short: as §1
# [10] = biological target: Fuc(a1-2)[GalNAc(a1-3)]Gal(b1-3)GlcNAc(b1-3)GalNAc
# In short: as §1
# [11] = biological target: Fuc(a1-2)[GalNAc(a1-3)]Gal(b1-4)GlcNAc(b1-2)Man(a1-3)[Fuc(a1-2)[GalNAc(a1-3)]Gal(b1-4)GlcNAc(b1-2)Man(a1-6)]Man(b1-4)GlcNAc(b1-4)[Fuc(a1-6)]GlcNAc
# In short: as §1
# [12] = biological target: Fuc(a1-3)[Gal(b1-4)]GlcNAc(b1-2)Man(a1-3)[Fuc(a1-3)[Gal(b1-4)]GlcNAc(b1-2)Man(a1-6)]Man(b1-4)GlcNAc(b1-4)[Fuc(a1-6)]GlcNAc
# In short: as §1
# [13] = biological target: Fuc(a1-3)[GalNAc3S(b1-4)]GlcNAc
# In short: as §1
# [14] = biological target: Gal(a1-3)Gal(b1-3)[Fuc(a1-4)]GlcNAc(b1-2)Man(a1-3)[Gal(a1-3)Gal(b1-3)[Fuc(a1-4)]GlcNAc(b1-2)Man(a1-6)]Man(b1-4)GlcNAc(b1-4)GlcNAc
# In short: as §1
# Gal(a1-3)Gal(b1-4)Glc = biological target: Gal(a1-3)Gal(b1-4)Glc
# In short: as §1
# [15] = biological target: Gal(a1-3)Gal(b1-4)[Fuc(a1-3)]GlcNAc
# In short: as §1
# Gal(a1-4)Gal(b1-4)GlcNAc = biological target: Gal(a1-4)Gal(b1-4)GlcNAc
# In short: as §1
# Gal(b1-2)Gal = biological target: Gal(b1-2)Gal
# In short: as §1
# [16] = biological target: Gal(b1-3)GalNAc(a1-3)[Fuc(a1-2)]Gal(b1-4)GlcNAc
# In short: as §1
# [17] = biological target: Gal(b1-3)GlcNAc(a1-3)Gal(b1-4)GlcNAc
# In short: as §1
# [18] = biological target: Gal(b1-3)GlcNAc(b1-3)Gal(b1-3)GlcNAc
# In short: as §1
# [19] = biological target: Gal(b1-3)[Fuc(a1-4)]GlcNAc(b1-2)Man(a1-3)[Gal(b1-3)[Fuc(a1-4)]GlcNAc(b1-2)Man(a1-6)]Man(b1-4)GlcNAc(b1-4)[Fuc(a1-6)]GlcNAc
# In short: as §1
# Gal(b1-4)GlcNAc(b1-2)Man = biological target: Gal(b1-4)GlcNAc(b1-2)Man
# In short: as §1
# Gal3S6S(b1-4)GlcNAc = biological target: Gal3S6S(b1-4)GlcNAc
# In short: as §1
# Gal6S(b1-4)Glc = biological target: Gal6S(b1-4)Glc
# In short: as §1
# [20] = biological target: GlcNAc(a1-4)Gal(b1-4)GlcNAc(b1-3)Gal(b1-4)[Fuc(a1-3)]GlcNAc(b1-3)Gal(b1-4)[Fuc(a1-3)]GlcNAc
# In short: as §1
# [21] = biological target: GlcNAc(b1-2)Man(a1-3)[GlcNAc(b1-4)][GlcNAc(b1-2)Man(a1-6)]Man(b1-4)GlcNAc(b1-4)GlcNAc
# In short: as §1
# GlcNAc(b1-3)Gal = biological target: GlcNAc(b1-3)Gal
# In short: as §1
# [22] = biological target: Kdn(a2-3)Gal(b1-4)[Fuc(a1-3)]GlcNAc
# In short: as §1
# [23] = biological target: Man(a1-2)Man(a1-2)Man(a1-3)Man
# In short: as §1
# [24] = biological target: Man(a1-2)Man(a1-6)[Man(a1-3)]Man(a1-6)[Man(a1-2)Man(a1-2)Man(a1-3)]Man
# In short: as §1
# [25] = biological target: Man(a1-3)[Man(a1-6)]Man(a1-6)[Man(a1-3)]Man(b1-4)GlcNAc(b1-4)GlcNAc
# In short: as §1
# [26] = biological target: Man(a1-3)[Man(a1-6)]Man(b1-4)GlcNAc(b1-4)[Fuc(a1-6)]GlcNAc
# In short: as §1
# [27] = biological target: Neu5Ac(a2-3)Gal(b1-3)GlcNAc(b1-2)Man(a1-3)[GlcNAc(b1-4)][Neu5Ac(a2-3)Gal(b1-3)GlcNAc(b1-2)Man(a1-6)]Man(b1-4)GlcNAc(b1-4)GlcNAc
# In short: as §1
# [28] = biological target: Neu5Ac(a2-3)Gal(b1-3)[Fuc(a1-4)]GlcNAc(b1-3)Gal(b1-3)[Fuc(a1-4)]GlcNAc
# In short: as §1
# [29] = biological target: Neu5Ac(a2-3)Gal(b1-3)[Neu5Ac(a2-6)]GalNAc
# In short: as §1
# [30] = biological target: Neu5Ac(a2-3)Gal(b1-4)GlcNAc(b1-3)Gal(b1-4)[Fuc(a1-3)]GlcNAc
# In short: as §1
# [31] = biological target: Neu5Ac(a2-3)Gal(b1-4)[Fuc(a1-3)]GlcNAc6S
# In short: as §1
# [32] = biological target: Neu5Ac(a2-6)Gal(b1-4)GlcNAc(b1-3)GalNAc
# In short: as §1
# [33] = biological target: Neu5Ac(a2-6)GlcNAc(b1-4)GlcNAc
# In short: as §1
# [34] = biological target: Neu5Gc(a2-3)Gal(b1-4)GlcNAc
# In short: as §1
binder,measurement,setting,value
B1,glycan array binding signal (z-score),[1],-0.142
same,glycan array binding signal (z-score),[2],-0.144
same,glycan array binding signal (z-score),[3],-0.147
same,glycan array binding signal (z-score),[4],-0.132
same,glycan array binding signal (z-score),[5],1.14
same,glycan array binding signal (z-score),[6],2.85
same,glycan array binding signal (z-score),[7],-0.122
same,glycan array binding signal (z-score),[8],5.23
same,glycan array binding signal (z-score),[9],0.015
same,glycan array binding signal (z-score),[10],-0.096
same,glycan array binding signal (z-score),[11],-0.164
same,glycan array binding signal (z-score),[12],-0.117
same,glycan array binding signal (z-score),[13],-0.164
same,glycan array binding signal (z-score),[14],4.13
same,glycan array binding signal (z-score),Gal(a1-3)Gal(b1-4)Glc,-0.25
same,glycan array binding signal (z-score),[15],0.116
same,glycan array binding signal (z-score),Gal(a1-4)Gal(b1-4)GlcNAc,-0.215
same,glycan array binding signal (z-score),Gal(b1-2)Gal,0.601
same,glycan array binding signal (z-score),[16],-0.17
same,glycan array binding signal (z-score),[17],-0.109
same,glycan array binding signal (z-score),[18],-0.142
same,glycan array binding signal (z-score),[19],4.66
same,glycan array binding signal (z-score),Gal(b1-4)GlcNAc(b1-2)Man,-0.167
same,glycan array binding signal (z-score),Gal3S6S(b1-4)GlcNAc,-0.175
same,glycan array binding signal (z-score),Gal6S(b1-4)Glc,0.013
same,glycan array binding signal (z-score),[20],3.96
same,glycan array binding signal (z-score),[21],-0.167
same,glycan array binding signal (z-score),GlcNAc(b1-3)Gal,0.13
same,glycan array binding signal (z-score),[22],-0.152
same,glycan array binding signal (z-score),[23],-0.442
same,glycan array binding signal (z-score),[24],-0.148
same,glycan array binding signal (z-score),[25],-0.198
same,glycan array binding signal (z-score),[26],-0.049
same,glycan array binding signal (z-score),[27],-0.142
same,glycan array binding signal (z-score),[28],4.08
same,glycan array binding signal (z-score),[29],8.93
same,glycan array binding signal (z-score),[30],-0.162
same,glycan array binding signal (z-score),[31],2.84
same,glycan array binding signal (z-score),[32],2.78
same,glycan array binding signal (z-score),[33],-0.156
same,glycan array binding signal (z-score),[34],-0.113
